The values that follow come from PubChem BioAssay (NCATS).

Structures are written as SMILES. Inconclusive results are not listed. The source made the active and inactive calls. The call rests on the fitted dose curve; in most records, active means well fitted curve in the direction sought with a large enough effect; inconclusive means small, poorly fitted or top-dose-only effect, or another doubt; inactive means no such curve, though single readings can be large; an effect the other way counts as inactive or inconclusive.

Tested on in the first assay: not listed separately
The experiment in a line: Cell Proliferation Assay against the HBL1 Cell Line (AID 651646).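 Further: cells exposed to compound for 48 h before reading.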 The following applies: HBL1 DLBCL cells; at 46.1 µM (top of the series). The procedure, abridged: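 HBL1 ABC DLBCL cells, 500/well in RPMI with 5% FBS, treated for 48 h at 37C. Viability read by CellTiter-Glo luminescence, normalized to DMSO as 100% and 9.2 uM bortezomib as 0%.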
Regarding `COc1ccc(CCN(C)CCCOc2ccc(S(=O)(=O)c3[nH]c4ccccc4c3C(C)C)cc2)cc1OC`, the viability, percent of control came out at 7.05%. Consider `Cc1cccc(Nc2nc(N[C@@H]3CCCC[C@H]3N)ncc2C(N)=O)c1`, for which the viability, percent of control amounted to 2.69%.

Take `CCc1cc(-c2n[nH]c(C)c2-c2ccc3c(c2)OCCO3)c(O)cc1O`: the viability, percent of control is 34.6%. On the same count and under the same terms, the value for `O=C(Nc1ccc(OC(F)(F)F)cc1)c1sccc1NCc1ccnc2ccccc12` was 26%. For `CC(C)C[C@H](NC(=O)c1cc2ccccc2s1)C(=O)N1CCN(C(=O)[C@H](CO)NS(=O)(=O)c2ccc(Cl)cc2Cl)CC1`, the viability, percent of control is 3.69%.

On to `CCOC(=O)[C@@H](N)CCC(=O)N[C@@H](CSCc1ccccc1)C(=O)N[C@@H](C(=O)OCC)c1ccccc1`, for which the viability, percent of control was 89.4%. The same measure, in the same setting: for `CC(C)(C)c1[nH]cnc1C=c1[nH]c(=O)c(=Cc2ccccc2)[nH]c1=O` the value was 7.81%; for `Cc1c(C(=O)Nc2ccc(N3C[C@@H](C)O[C@@H](C)C3)nc2)cccc1-c1ccc(OC(F)(F)F)cc1`, 32.3%; for `CC(=O)Nc1cccc(-n2c(=O)n(C3CC3)c(=O)c3c(Nc4ccc(I)cc4F)n(C)c(=O)c(C)c32)c1`, 6.64%. Still for that read-out and setting: the value for `CN(C)CCN(C)C(=O)c1ccc(NC(=O)Nc2ccc(-c3nc(N4CCOCC4)c4ccn(CC(F)(F)F)c4n3)cc2)cc1` was 1.25%; that for `Cc1ccc(C(=O)N(CCCN)[C@@H](c2nc3cc(Cl)ccc3c(=O)n2Cc2ccccc2)C(C)C)cc1` was 1.66%; that for `COc1ccc2c(c1)CC[C@H]1[C@@H]2CC[C@]2(C)[C@@H](NCCCCCCN3C(=O)C=CC3=O)CC[C@H]12` was 33.1%. Regarding `CC(=O)NCCC(=O)N[C@@H](CCC(N)=O)C(=O)N[C@@H](CO)C(=O)N[C@@H](CCC(N)=O)C(=O)N[C@@H](CCC(N)=O)C(=O)N[C@H](C(=O)N[C@@H](Cc1ccccc1)C(=O)N[C@]1(C)CCCCCCC=CCCC[C@@](C)(C(=O)N[C@@H](CCC(N)=O)C(=O)N[C@@H](CC(N)=O)C(N)=O)NC(=O)[C@H](CC(C)C)NC(=O)[C@H](CC(C)C)NC(=O)[C@@H](CCCNC(=N)N)NC(=O)[C@H](Cc2c[nH]c3ccccc23)NC(=O)[C@H](CC(C)C)NC(=O)[C@H](CC(N)=O)NC1=O)[C@H](C)O`, the viability, percent of control stood at 3.58%.

As to `CC(C)Oc1cc(Nc2nc(N[C@@H](C)c3ccc(F)cn3)ncc2Cl)[nH]n1`, the viability, percent of control amounted to 13.4%. On the same count and under the same terms, the value for `CCCCc1ccc(NS(=O)(=O)c2ccc(C)c(C(=O)N3CCN(c4cccc(C)c4C)CC3)c2)cc1` was 6.19%; that for `O=C(O)Cc1cccc(OCCCN(Cc2cccc(C(F)(F)F)c2Cl)CC(c2ccccc2)c2ccccc2)c1` was 12.9%; that for `COc1cc2nccc(Oc3ccc(NC(=O)Nc4cc(C)on4)c(Cl)c3)c2cc1OC` was 26.7%. Still for that read-out and setting: the value for `CC1=C[C@@H]2[C@@H]([C@@H](O)C[C@@]3(C)[C@H]2C[C@@H](C)[C@]3(O)C(=O)CO)[C@@]2(C)Cc3cnn(-c4ccccc4)c3C=C12` was 2.33%; that for `Cc1cc2c(cc1C1(c3ccc(C(=O)O)cn3)CC1)C(C)(C)CCC2(C)C` was 48.2%.

For `CCN(CC)CCCCNc1nc2cc(Cl)c(Cl)cc2nc1-c1ccc(-c2cccs2)s1`, the viability, percent of control came out at 1.92%.

On to `CCNC(=O)c1noc(-c2cc(C(C)C)c(O)cc2O)c1-c1ccc(CN2CCOCC2)cc1`, for which the viability, percent of control is 47.2%.

Tested on in a further assay: not listed separately
The experiment in a line: Cell Proliferation Assay against the TMD8 Cell Line (Caspase readout at 8 hrs) (AID 651713). Further: potency means the concentration at half of the fitted maximal effect. The following applies: TMD8 lymphoma cells, caspase activation luminescence; series mostly up to 46.1 µM; caspase activation: at the top concentration. The procedure, abridged:
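Percent activity derived from Caspase-Glo signal, DMSO set to 0% and bortezomib (9.2 uM final) to 100%. TMD8 cells were exposed to compound for 8 h in RPMI with 5% FBS.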
For `Cc1cccc(Nc2nc(N[C@@H]3CCCC[C@H]3N)ncc2C(N)=O)c1`, the “caspase activation” value is 24.6% (inactive). As for `CN(C)CCN(C)C(=O)c1ccc(NC(=O)Nc2ccc(-c3nc(N4CCOCC4)c4ccn(CC(F)(F)F)c4n3)cc2)cc1`, the Potency was 29600 nM (active). In the case of `CC(C)n1c(C=C[C@H](O)C[C@H](O)CC(=O)O)c(-c2ccc(F)cc2)c2ccccc21`, the “caspase activation” value is -1.7% (inactive). On the same count and under the same terms, the value for `Cc1cc2c(cc1C1(c3ccc(C(=O)O)cn3)CC1)C(C)(C)CCC2(C)C` was 7.79% (inactive).

The target in a further assay is Tyrosine-protein kinase Yes (Homo sapiens) (UniProt P07947). The experiment in a line: qHTS for small molecule inhibitors of Yes1 kinase: Primary Screen (AID 686947). Further: nearly all actives have a fitted effect of over 60% in size. Further: potency means the concentration at half of the fitted maximal effect.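 On activity change, negative = inhibition: plate controls were DMSO with enzyme for no effect and no-enzyme DMSO wells for full effect.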 The following applies: Yes1 kinase biochemical qHTS inhibition; series mostly up to 76.9 µM; activity change, negative = inhibition: at the top concentration. The procedure, abridged: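 ADP-Glo luminescence readout; final 4 nM Yes1, 0.1 mM ATP, 0.3 mg/mL poly(E4Y), Tris pH 7.5, MgCl2, DTT, Brij-35. 20 min compound preincubation, 60 min reaction at RT. Normalized to DMSO wells with and without enzyme.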
Chain of Tyrosine-protein kinase Yes (Homo sapiens) (P07947 whole entry, looked up): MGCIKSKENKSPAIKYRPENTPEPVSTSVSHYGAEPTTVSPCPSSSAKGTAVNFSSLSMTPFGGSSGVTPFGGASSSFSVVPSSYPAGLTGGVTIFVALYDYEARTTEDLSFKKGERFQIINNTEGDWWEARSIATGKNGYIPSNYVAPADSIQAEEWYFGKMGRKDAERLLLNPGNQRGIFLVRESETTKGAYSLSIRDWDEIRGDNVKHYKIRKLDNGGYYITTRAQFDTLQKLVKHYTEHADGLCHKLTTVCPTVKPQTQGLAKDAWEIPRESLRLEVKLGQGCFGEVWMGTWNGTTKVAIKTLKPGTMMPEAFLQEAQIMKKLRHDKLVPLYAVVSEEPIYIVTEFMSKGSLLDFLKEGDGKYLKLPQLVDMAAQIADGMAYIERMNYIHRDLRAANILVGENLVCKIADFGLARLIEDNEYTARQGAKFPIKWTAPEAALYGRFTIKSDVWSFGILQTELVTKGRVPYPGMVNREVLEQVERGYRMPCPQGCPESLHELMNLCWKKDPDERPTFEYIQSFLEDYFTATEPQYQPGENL
A general note: qHTS replaces the single test concentration by a dilution series.
In the case of `COc1ccc(CCN(C)CCCOc2ccc(S(=O)(=O)c3[nH]c4ccccc4c3C(C)C)cc2)cc1OC`, the “activity change, negative = inhibition” value was 9.9% (inactive).

With `Cc1cccc(Nc2nc(N[C@@H]3CCCC[C@H]3N)ncc2C(N)=O)c1`, the Potency is 387 nM (active).

As to `CCc1cc(-c2n[nH]c(C)c2-c2ccc3c(c2)OCCO3)c(O)cc1O`, the Potency is 4340 nM (active). As for `CC(C)C[C@H](NC(=O)c1cc2ccccc2s1)C(=O)N1CCN(C(=O)[C@H](CO)NS(=O)(=O)c2ccc(Cl)cc2Cl)CC1`, the “activity change, negative = inhibition” value was -4.82% (inactive).

Take `CCOC(=O)[C@@H](N)CCC(=O)N[C@@H](CSCc1ccccc1)C(=O)N[C@@H](C(=O)OCC)c1ccccc1`: the “activity change, negative = inhibition” value was -0.882% (inactive).

With `CC(C)(C)c1[nH]cnc1C=c1[nH]c(=O)c(=Cc2ccccc2)[nH]c1=O`, the “activity change, negative = inhibition” value was 23.6% (inactive). `Cc1c(C(=O)Nc2ccc(N3C[C@@H](C)O[C@@H](C)C3)nc2)cccc1-c1ccc(OC(F)(F)F)cc1`: the “activity change, negative = inhibition” value is -9.72% (inactive). In the case of `CC(=O)Nc1cccc(-n2c(=O)n(C3CC3)c(=O)c3c(Nc4ccc(I)cc4F)n(C)c(=O)c(C)c32)c1`, the “activity change, negative = inhibition” value is -13.9% (inactive).

Consider `Cc1ccc(C(=O)N(CCCN)[C@@H](c2nc3cc(Cl)ccc3c(=O)n2Cc2ccccc2)C(C)C)cc1`, for which the “activity change, negative = inhibition” value was -12.4% (inactive).

`COc1ccc2c(c1)CC[C@H]1[C@@H]2CC[C@]2(C)[C@@H](NCCCCCCN3C(=O)C=CC3=O)CC[C@H]12`: the “activity change, negative = inhibition” value is -1.62% (inactive).

For `CC(C)n1c(C=C[C@H](O)C[C@H](O)CC(=O)O)c(-c2ccc(F)cc2)c2ccccc21`, the “activity change, negative = inhibition” value is 9.06% (inactive). `CC(C)Oc1cc(Nc2nc(N[C@@H](C)c3ccc(F)cn3)ncc2Cl)[nH]n1`: the Potency was 6.1 nM (active).

`O=C1Nc2ccc(I)cc2C1=Cc1cc(Br)c(O)c(Br)c1`: the Potency was 5820 nM (active).

For `CCCCc1ccc(NS(=O)(=O)c2ccc(C)c(C(=O)N3CCN(c4cccc(C)c4C)CC3)c2)cc1`, the “activity change, negative = inhibition” value was 18.1% (inactive).

As for `COc1cc2nccc(Oc3ccc(NC(=O)Nc4cc(C)on4)c(Cl)c3)c2cc1OC`, the Potency was 772 nM (active). Take `COc1cc2ncn(-c3cc(OCc4ccccc4S(C)(=O)=O)c(C#N)s3)c2cc1OC`: the Potency is 232 nM (active). In the case of `CC1=C[C@@H]2[C@@H]([C@@H](O)C[C@@]3(C)[C@H]2C[C@@H](C)[C@]3(O)C(=O)CO)[C@@]2(C)Cc3cnn(-c4ccccc4)c3C=C12`, the “activity change, negative = inhibition” value was -7.12% (inactive).
